For 40 compounds, growth results are on record in PubChem BioAssay (NCI).

Structures are written as SMILES. About 83,000 compounds went through this panel and 20% of them were active in at least one assay; those are over-represented in the sample as a whole.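 Interpretation: 100, growth as untreated; towards 0, rising growth inhibition; 0, no net growth; 0 to -100, cell death. Compounds scoring below 10 were considered active.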 Calls of active or inactive are those of the source.

The assay deals with HL-60(TB) leukemia. The assay is described as follows: NCI-60 one-dose screen, 48 h (100 = growth as untreated, 0 = no growth, -100 = all killed). The following applies: 10 µM unless noted.
For `NCCCOc1cc(Cl)ccc1NC(=O)c1cc2ccccc2cc1OCCCN`, the growth was -73% (active). Regarding `Cc1ccc(C(=O)/C(=C/c2ccc([N+](=O)[O-])cc2)SCc2ccc(Cl)cc2)cc1`, the growth was 58% (inactive). On to `COc1cccc(-c2nc3occn3c2-c2ccnc(NCCCNS(=O)(=O)c3ccc(C(F)(F)F)cc3)n2)c1`, for which the growth is 116% (inactive). To `Oc1ccc(Cc2ccccc2)c2cccnc12` belongs -15.8% (active); to `C=CCOc1ccc(N=NC(C#N)C#N)cc1`, 0.44% (active).

Consider `Nc1ccccc1NC(=O)c1ccc(CN2CCC/C(=C\c3cccc(Cl)c3)C2=O)cc1`, for which the growth is -24.5% (active). To `O=C(CCl)NC1c2ccccc2Oc2ccccc21` belongs 78.4% (inactive). For the compound `O=c1oc2ccc(I)cc2c(=O)n1-c1ccc(I)cc1F`, the growth is -49.1% (active). The same measure for `COC(=O)c1c(C)nc(C)c2c1C(=O)C(Br)=C(NCCCCO)C2=O`: 24.1% (inactive). With `CC(C)c1nc(N(C)S(C)(=O)=O)nc(-c2ccc(F)cc2)c1/C=C/C(=O)C[C@@H](O)CC(=O)O`, the growth was 106% (inactive). The same measure for `Cc1ccc(NC(=S)N/C=C(\c2ccccc2)S(=O)Cc2ccccc2)c(C)c1` (stereo not given): 96.8% (inactive); for `CCCCCN1CCN(C(CC(=O)c2ccccc2)C(=O)c2ccccc2)CC1` (stereo not given): 60.4% (inactive).

Regarding `CC1(C)C(=O)/C(=C\c2ccco2)C[C@]2(C)[C@H]3CC=C4[C@@H]5C[C@](C)(C(=O)O)CC[C@]5(C)CC[C@@]4(C)[C@]3(C)CC[C@@H]12`, the growth is -21.1% [100 µM] (active). On to `Cc1cc2c3ccc(C)[n+](C)c3ccc2n1C`, for which the growth was -5.59% (active). For the compound `CC1=CC(C)(C)Nc2ccc(Cc3ccc4c(c3)C(C)=CC(C)(C)N4)cc21`, the growth is 122% (inactive). Consider `CSc1nc2c(c(=O)[nH]1)C1(C(=O)Nc3ccccc31)c1c(nc(SC)[nH]c1=O)N2`, for which the growth is 107% (inactive).

With `CCCCC#Cc1c(I)n(C2OC(CO[Si](C)(C)C(C)(C)C)C3OC(C)(C)OC32)c(=O)n(C(=O)c2ccccc2)c1=O` (stereo not given), the growth was 20.4% (inactive). To `CC(=O)Nc1ccc(C(=O)c2ccc(S(=O)(=O)Nc3ccccc3)cc2)cc1` belongs 102% (inactive); to `FC(F)(F)c1ccc2c(c1)n1cnnc1c1nncn21`, 104% (inactive); to `O=S(=O)(NCCCNc1nccc(-c2c(-c3ccccc3)nc3occn23)n1)c1ccc(Cl)cc1`, 101% (inactive). As to `COc1ccc(C2=CC(c3cc(OC)c(OC)c(OC)c3)n3ncnc3N2)cc1` (stereo not given), the growth was -29.9% (active). Turning to `O=C1/C(=C/c2ccccc2F)CN(C(=O)C(Cl)Cl)C/C1=C\c1ccccc1F`, the growth is -30.7% (active). Consider `O=C(Nc1cccc(C(F)(F)F)c1)C(Cl)Cl`, for which the growth is 94.1% (inactive).

Turning to `COc1ccc(C(=O)n2nc(/C=C/c3ccc(O)c(OC)c3)cc2/C=C/c2ccc(O)c(OC)c2)cc1`, the growth is -15.6% (active).

As to `CCC(CC)(N(CC(=O)O)CC(=O)O)C(CC)(CC)N(CC(=O)O)CC(=O)O`, the growth was 79.1% (inactive). To `O=C(NCCNCCO)c1cc([N+](=O)[O-])cc([N+](=O)[O-])c1O` belongs 102% (inactive). Take `O=C(Nc1cc(C(F)(F)F)cc(C(F)(F)F)c1)Nc1ccc(OCc2nnc(-c3ccc(Cl)cc3)o2)c(F)c1`: the growth was 5.4% (active).

For `CCOC(=O)c1cnc2c(cnn2CC)c1NN=C(C)C`, the growth is 74.4% (inactive). The same measure for `COc1cc(CNS(=O)(=O)c2ccc(C)cc2)ccc1OCc1cn(-c2ccc(Br)cc2)nn1`: 106% (inactive).

Take `COc1ccc(-c2cc(-c3cc(OC)ccc3OC)nc(N)c2C#N)cc1`: the growth is 90.4% (inactive). Regarding `COc1cc2c(cc1OC)-c1ccc3cc4c(cc3c1N(CCN1CCCC1)C2)OCO4`, the growth was -39.7% (active). For `Clc1ccccc1[C@@H]1C[C@@H]2Cc3cc(Br)c4ccccc4c3N1O2`, the growth is 7.98% (active). To `CC(C)n1nc(C#Cc2cccc3cc(-c4cccc(C(F)(F)F)c4)ncc23)c2c(N)ncnc21` belongs 57.1% (inactive).

As for `CCc1c(C)c2ccc(O)c(-c3cc(-c4ccccc4)c(C#N)c(=O)[nH]3)c2oc1=O`, the growth is 109% (inactive). The same measure for `COc1ccc(-c2nn(-c3ccc(NC(=O)c4cc(Cl)cc(Cl)c4)cc3)cc2-c2ccncc2)cc1Cl`: 20.3% (inactive); for `Fc1ccc(C(c2ccc(F)cc2)C(Cl)Cl)cc1`: 85.7% (inactive); for `O=C1/C=C/[C@@H](O)[C@@H]2C[C@@H](O)C[C@H]2/C=C/CCC[C@H](CCc2ccc(NC(=S)Nc3ccc4c(c3)C(=O)OC43c4ccc(O)cc4Oc4cc(O)ccc43)cc2)O1`: 4.65% (active). The same measure for `N=C1/C(=C2\NC3C=CC=CC3S2)C(c2ccc(Cl)cc2)C2C(=O)N(c3ccccc3)C(=S)N12` (stereo not given): 100% (inactive). As for `COc1cc(/C=C/C(=O)c2cccnc2Nc2ccc(F)cc2)cc(OC)c1OC`, the growth was 5.42% (active). Take `COc1cnc2c(c1)C(=O)c1c-2n(CCCN2CCOCC2)c(=O)c2cc(F)ccc12`: the growth is -10.2% (active).
